# Assay results published in PubChem BioAssay AID463173 (ICCB-Longwood Screening Facility, Harvard Medical School, 2010).
# Screen size: about 52,000 compounds; about 4,300 (8.3%) were called active. Shown is part of a subset that was picked to be rich in actives. Values without a mark were called inactive. No stated cut-off is given here; in the data, active means survival mostly below about 52% (no sharp cut-off); inactive means mostly above about 56%.
# Test system: DeltatarO mutant
# Experiment: S. aureus survival, RN4220 and DeltatarO strains – OD600, teichoic acid synthesis inhibitors, primary screen (AID 463173)
# Settings: S. aureus RN4220 wild type/DeltatarO growth, OD600, 18 h, active compounds read low, screened at 18.75 µg/mL (by protocol)
row,SMILES,survival
1,C=Cc1ccc(Cn2c(C)c(CNCCc3ccccc3C)c(C(=O)O)c2C)cc1,53%
2,N#Cc1ccc(C(=O)N2CCN(c3nc4ccc(F)cc4s3)CC2)cc1,72%
3,Cc1ccc(N2C(=O)C(CC(=O)Nc3ccc(F)cc3)N(CCC3=CCCCC3)C2=O)cc1 (configuration not stated),55% (active)
4,CCN(c1ccc(OC)cc1)S(=O)(=O)c1nnc(NC(=O)c2ccccc2C)s1,37% (active)
5,COCCCNC(=O)Cn1c(=O)nc(-c2ccccc2)c2ccccc21,78%
6,O=C(Nc1cccc(F)c1)c1ccc(-c2ccccc2)s1,82%
7,CC(C)Oc1ccc(C(=O)Nc2nnc3n2CCS3)cc1,124%
8,Cc1ccc(CN2CCc3nc(N4CCN(c5ncccn5)CC4)ncc3C2)cc1,117%
9,Cc1ccc(S(=O)(=O)c2cn(C)c3cc(N4CCCC4)c(F)cc3c2=O)c(C)c1,67%
10,COc1ccc(CCNC(=O)c2ccc3c(c2)N(Cc2cccc(Cl)c2)C(=O)CS3)cc1OC,54% (active)
11,Cc1ccc2occ(CC(=O)N(Cc3ccc(N(C)C)cc3)C3CCS(=O)(=O)C3)c2c1 (configuration not stated),74%
12,COc1ccc(-c2nc(C)c(CCNC(=O)c3cc(OC)c(OC)c(OC)c3)s2)cc1OC,64%
13,CCc1c(C)sc2c1CCN(C(=O)Nc1cc(OC)c(OC)c(OC)c1)C2c1ccccc1 (configuration not stated),25% (active)
14,Cc1cccc(NC(=O)CSc2ncc(-c3ccc(Br)cc3)[nH]2)c1,110%
15,Cc1ccc(-n2nc3c(=O)n(CCCC(=O)NC(C)c4ccccc4)nc(C)c3c2C)cc1 (configuration not stated),67%
16,CC(=O)N1CCN(c2ccc(NC(=O)COc3ccc(Cl)c(C)c3)cc2)CC1,68%
17,Cc1c(Cl)cccc1NC(=O)CSc1nc(=O)[nH]c2c1CCC2,93%
18,CCN(c1ccccc1)S(=O)(=O)c1nnc(NC(=O)C(C)Oc2ccccc2)s1 (configuration not stated),43%
19,Cc1ccccc1NC(=O)Cn1cc(S(=O)(=O)N2CCCC2)c(S(=O)(=O)N2CCCC2)c1,90%
20,COc1ccc(NC(=O)Cn2c(C)cc3ccccc3c2=O)c(OC)c1,59%
21,Cc1ccc(-c2nnc(Nc3ccc(S(N)(=O)=O)cc3)c3ccccc23)cc1S(=O)(=O)N1CCCCC1,103%
22,O=[N+]([O-])c1cc(-c2nc(-c3ccccn3)no2)ccc1NCc1ccccc1,39% (active)
23,CCc1sc(Nc2cccc(Cl)c2C)nc1-c1cc2cccc(OC)c2oc1=O,67%
24,COc1ccc(Cl)cc1NC(=O)c1cc2ccccn2n1,124%
25,Cc1ccc(S(=O)(=O)Nc2ccc3nc(-c4cccc(Cl)c4)oc3c2)cc1,28% (active)
26,COc1ccc(-c2onc(C)c2C)cc1S(=O)(=O)N1CCC(C)CC1,70%

row,SMILES,survival
1,CC(C)OCCCn1c(SCc2ccccc2C#N)nc2c(sc3ccccc32)c1=O,87%
2,COc1ccc(S(=O)(=O)Nc2ccc3c(c2)N(C(C)=O)CCC3)cc1F,85%
3,Cc1ccc(C(C)C)c(OCCn2cc(C(=O)c3ccco3)c3ccccc32)c1,35% (active)
4,Cc1cc(C(F)(F)F)n2nc(-c3ccc(Br)cc3)cc2n1,66%
5,Cc1ccc(Cl)cc1NC(=O)CN1C(=O)COc2ccc(S(=O)(=O)N3CCOCC3)cc21,101%
6,COc1ccc(-c2noc(N(c3nc(-c4ccc(OC)c(OC)c4)no3)c3ccccc3OC)n2)cc1OC,115%
7,CCCCCn1c(=N)c(S(=O)(=O)c2ccc(C)cc2)cc2c(=O)n3cc(C)ccc3nc21,84%
8,Cc1c(NC(=O)c2cc(-c3ccc(Cl)c(Cl)c3)on2)c(=O)n(-c2ccccc2)n1C,38% (active)
9,Cc1ccc(NS(=O)(=O)c2ccc3[nH]c4c(c3c2)CCCCCC4)cc1,84%
10,COc1cc(C(=O)N2CCc3ccccc32)cc(OC)c1OC,104%
11,COc1ccc(-c2n[nH]c3c2C(c2ccc(O)cc2)N(c2ccc(Br)cc2)C3=O)cc1 (configuration not stated),-3% (active)
12,CCOCCc1nnc(NC(=O)C(=O)c2cc(C)n(-c3ccc(Cl)cc3)c2C)s1,60%
13,Cc1cccc(-c2nc3c4ccccc4n(Cc4cccc(Cl)c4)c(=O)n3n2)c1,97%
14,Cc1ccc(N2CCN(C(=O)C3CCN(S(=O)(=O)c4ccc5c(c4)oc(=O)n5C)CC3)CC2C)cc1 (configuration not stated),109%
15,Cc1cccc(-n2c(-c3ccco3)nc3c(cnn3-c3ccc(F)cc3)c2=O)c1,81%
16,COc1cc2[nH]c(=O)n(Cc3ccc(C(=O)N4CCN(c5cc(Cl)ccc5C)CC4)cc3)c(=O)c2cc1OC,58%
17,CCOC(=O)c1oc2ccc(S(=O)(=O)n3nc(-c4cc(OC)cc(OC)c4)cc3N)cc2c1C,111%
18,COC(=O)c1sccc1S(=O)(=O)N(CC(=O)Nc1cc(C)ccc1C)c1ccc(C)c(C)c1,88%
19,Cc1ccc(C)c(NC(=O)CSc2nc(=O)n(CCN(C)C)c3c2CCC3)c1,79%
20,CCC1C=CCC2C(=O)N(CC(=O)NCCC3=CCCCC3)C(=O)C12 (configuration not stated),73%
21,CCc1ccccc1N(C)C(=O)c1ccc2c(=O)n3c(nc2c1)CCCCC3,81%
22,COc1ccc(OC)c(CNC(=O)CSc2c3c(nc4cc(Cl)ccc24)CCCC3)c1,68%
23,CCOC(=O)c1c(-c2ccccc2)csc1NC(=O)c1nc(SCC)ncc1Cl,87%
24,Cc1cccc(-c2nc3c(cnn3-c3ccccc3)c(=O)n2-c2ccc(Br)cc2)c1,139%
25,COc1ccc(C)cc1NC(=O)CC1NCCNC1=O (configuration not stated),76% (active)
26,CCN1CCN(c2ncnc3c2cnn3-c2ccc(C)cc2)CC1,101%

row,SMILES,survival
1,CCN(Cc1ccccc1)Cc1c(O)ccc2c(=O)c(-c3ccccc3Cl)c(C(F)(F)F)oc12,74%
2,CCOc1ccccc1NC(=O)C1CCN(S(=O)(=O)c2cccc3nonc23)CC1,74%
3,COc1ccc(N2CCN(C(=O)c3cc4c(-c5ccccc5F)nn(C)c4s3)CC2)cc1,65%
4,Nc1c(C(=O)c2ccc(F)cc2)sc(Nc2ccccc2F)c1S(=O)(=O)c1ccc(Br)cc1,67%
5,COc1ccc(NC(=O)NCCc2c(C)nn(C)c2C)c(OC)c1,90%
6,CCN(C(=O)c1c(C)oc2ncnc(N3CCCCC3)c12)c1cc(C)ccc1C,95%
7,COc1cccc(COC(=O)c2nn(-c3ccccc3)nc2N)c1,15% (active)
8,COc1cc(NS(=O)(=O)c2cc(Br)cc3c2N(C(=O)C2CC2)CC3)cc(OC)c1,99%
9,COC(=O)c1cccc(NC(=O)c2nsc3ccccc23)c1,-1% (active)
10,COc1ccc(CNC(=O)c2ccc3c(c2)N(Cc2cc(C)ccc2C)C(=O)CS3)cc1,59%
11,CC(C)CCNC(=O)c1cnc2sc(N3CCCCCC3)nn2c1=O,78%
12,Cc1nc(CC(=O)Nc2cc(Cl)ccc2C)cs1,45% (active)
13,COc1ccc2c(C)cc(SCC(=O)Nc3nsc(-c4ccccc4C)n3)nc2c1,35% (active)
14,COc1cccc(Nc2nc3ccc(C(=O)c4ccccc4)cc3n3c(C)nnc23)c1,85%
15,CCC(=O)Nc1cccc(-c2nc3ccccc3[nH]2)c1C,94%
16,COc1ccc(C)cc1NC(=O)c1c(C(=O)Nc2cccc(C)c2C)sc2nc(C)cc(=O)n12,61% (active)
17,CCc1ccccc1NC(=O)c1nc(-c2ccncc2)no1,46%
18,Cc1oc(-c2cccc(Cl)c2)nc1Cn1c(SCc2ccc(F)cc2)nc2cccnc21,85%
19,Fc1ccc(-n2ncc3c(N4CCC(Cc5ccccc5)CC4)ncnc32)cc1,90%
20,Fc1ccc(CNc2cc(-c3ccccc3)nc3nncn23)cc1,17% (active)
21,O=C(NCc1cccnc1)C(=O)NCC(c1cccnc1)N1CCN(c2ccccc2)CC1 (configuration not stated),53%
22,Cn1cc(C(=O)NCCc2ccccc2)c(=O)c2cc(S(=O)(=O)N3CCCCCC3)ccc21,68%
23,O=S(=O)(c1ccccc1)c1nc(-c2cccc(Cl)c2)oc1NCc1ccccc1,83%
24,CCOc1ccccc1CNC(=O)CCCn1nc(C)c2sc3ccccc3c2c1=O,85%
25,CCOc1ccc(NC(=O)C2CCC(N3C(=O)C4CC=CCC4C3=O)CC2)cc1 (configuration not stated),77%
26,CCOc1ccc(NS(=O)(=O)c2ccc3[nH]cc(C(=O)N(C)Cc4ccccc4)c(=O)c3c2)cc1,6% (active)

row,SMILES,survival
1,Cc1cccc(-c2noc(CN(C(=O)c3ccccc3Cl)C(C)C)n2)c1,62%
2,CCc1ccc(NC(=O)C(=O)NCC(c2cccnc2)N2CCOCC2)cc1 (configuration not stated),89%
3,CCN(CC)C(=O)CSc1nc2cc3c(cc2c(=O)n1CCCC(=O)NCc1ccc(OC)cc1)OCO3,71%
4,COc1cccc(NC(=O)N(Cc2cn(C)c3ccccc23)C2CCCCCC2)c1,-13% (active)
5,COc1ccc(C)cc1NC(=O)N(Cc1ccc(C)o1)C1CCN(C(C)=O)CC1,8% (active)
6,CCOCCc1nn2c(=O)cc(COC(=O)CNC(=O)c3cccc(C)c3)nc2s1,70%
7,Cc1ccc(NC(=O)CSc2cc(=O)n(C)c3ccc(Cl)cc23)c(Br)c1,79%
8,CCOC(=O)c1ccccc1NC(=O)Cn1c(=O)n(Cc2ccccc2)c(=O)c2c(C)c(C)sc21,84% (active)
9,CC(=O)Nn1c(C)nc2ccccc2c1=O,75%
10,CCOc1ccc(CCNC(=O)c2cn(C)c3ccc(S(=O)(=O)N4CCCCCC4)cc3c2=O)cc1OCC,61%
11,Cc1c(C(=O)Nc2ccc(F)cc2)sc2nc[nH]c(=O)c12,122%
12,Cc1cc(C)cc(NC(=O)N2CCC(N3CCN(Cc4ccccc4)C(=O)C3=O)CC2)c1,77%
13,Cc1ccccc1NC(=O)Cn1c(=O)n(Cc2ccc3c(c2)OCO3)c(=O)c2ccccc21,97%
14,COc1cc(OC)c(NC(=O)CCNS(=O)(=O)c2ccc3c(c2)oc(=O)n3C)cc1Cl,83%
15,O=C(c1ccccc1)c1ccccc1NC(=O)c1ccccc1C(=O)O,67%
16,COc1cccc(Nc2nnc(-c3cc4ccc(O)cc4oc3=O)s2)c1,85%
17,O=C(Cn1c(=O)n(Cc2ccco2)c(=O)c2oc3ccccc3c21)Nc1ccc(F)c(Cl)c1,44% (active)
18,Cn1c(N2CCN(S(=O)(=O)c3ccc(Cl)cc3)CC2)nc2ccccc21,83%
19,CCOC(=O)c1noc2ncnc(N3CCN(c4cccc(Cl)c4)CC3)c12,83%
20,N#CC1=C(N)OC2=C(C(=O)CCC2)C1c1ccccc1C(F)(F)F (configuration not stated),78%
21,CCn1cc(S(=O)(=O)c2cccc(C)c2)c(=O)c2cc(F)c(N3CCCC(C)C3)cc21 (configuration not stated),84%
22,CCc1ccc(-c2cn3c(n2)sc2cc(C(=O)NCCCc4ccccc4)ccc23)cc1,70%
23,Cc1c(C(=O)N2CCCC2)oc2c1-c1nn(CC(=O)NCc3cccc(Br)c3)cc1CC2,75%
24,O=C(NC1CCCCC1)C(c1cccs1)N(Cc1ccco1)C(=O)C1COc2ccccc2O1 (configuration not stated),96%
